Source: PubChem (several laboratories)
MsrA act: activates bovine MsrA enzyme; purified bovine MsrA, absorbance read-out; activation, % at 10.6 µM; 360,000 compounds, 0.3% hits; in the data active means activation above about 7.5%;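 further: 0% = vehicle and 100% = reference activator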
NadD inh: blocks S. aureus nicotinate mononucleotide adenylyltransferase | purified NadD enzyme, colorimetric absorbance read-out | 360,000 compounds, 0.78% hits | inhibition, % at 20 µM | AID 602399; in the data active means inhibition above about 26%
rCAG binder: r(CAG) repeat RNA binding; AID 651821; TO-PRO-1 dye displacement fluorescence; 370,000 compounds, 1.3% hits; inhibition, % at 3 µM;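 active means inhibition above the plate cutoff, the mean of all test compounds on that plate plus 3 SD, cut at about 35% in these data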;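 further: 0% = DMSO alone and 100% = 100 µM mitoxantrone as full dye displacement; higher means more dye released from RNA so lower well fluorescence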
MsrA inhibitor: inhibitors of bovine MsrA; purified bovine MsrA, absorbance read-out; inhibition, % at 15.5 µM; 360,000 compounds, 0.75% hits; in the data active means inhibition above about 4.5%;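 further: 0% = vehicle wells with enzyme and 100% = reference inhibitor wells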
rCAG bind conf: r(CAG) RNA repeat binding, confirmation. shares compounds with rCAG binder. inhibition, % at 3 µM. AID 652065. 4,300 compounds, 70% hits. TO-PRO-1 dye displacement fluorescence;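 active means inhibition above a per-plate cutoff, the mean inhibition of sample wells plus 3 SD, cut at about 35% in these data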;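 further: loss of TO-PRO-1 fluorescence as compound displaces dye from 1x1 AA loop RNA; 0% = DMSO only wells and 100% = 100 µM mitoxantrone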
DNA CAG counter: disrupts DNA CAG TO-PRO-1 complex, flagging rCAG hits; 4,300 compounds, 94% hits; d(CAG) DNA oligo TO-PRO-1 dye displacement, fluorescence; inhibition, % at 3 µM; shares compounds with rCAG binder;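 active means inhibition above its plate's cutoff, the mean test-well inhibition plus 3 SD, cut at about 4.8% in these data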;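 further: 0% = DNA dye mix with DMSO and 100% = 100 µM mitoxantrone; hits displace the dye from DNA and so lower well fluorescence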
dCAG dye DR: counter-screen for rCAG binders: inhibitors of DNA CAG TO-PRO-1 complex. shares compounds with rCAG binder. DNA CAG/GTC duplex TO-PRO-1 dye displacement fluorescence. IC50, µM. 250 compounds, 20% hits; in the data active means IC50 below about 10 µM
An asterisk follows results filed as active; . = no result given. Only some compounds are listed: those with a hit (about 2.7% of all), similar ones and a draw of the others.

SMILES	MsrA act	NadD inh	rCAG binder	MsrA inhibitor	rCAG bind conf	DNA CAG counter	others
CCC(=O)Nc1cccc(C2=NOC3(C2)C[C@@H](C(N)=O)N(C(=O)C(c2ccccc2)c2ccccc2)C3)c1 (stereo partly specified)	-1	8	11	1	.	.
Oc1cccc(CN2CCOCC2)c1O	-6	6	41*	0	3	0
CCCCOc1ccc(S(=O)(=O)NC(=O)C2(C)CCN2C(=O)CCc2ccccc2)cc1 (stereo unspecified)	-7	-2	39*	-1	32	7.2*
O=C(Nc1ccccc1N1CCOCC1)c1ccccc1NS(=O)(=O)c1ccc(F)c(F)c1	-13	0	38*	0	30	7.2*
COc1ccc(-c2csc(Nc3ccc(S(=O)(=O)Nc4cc(C)on4)cc3)n2)cc1	-6	9	73*	1	72*	36*
O=C(NCCOc1ccccc1F)c1cccc(S(=O)(=O)N2CCN(c3ccccc3)CC2)c1	-7	-6	6	2	.	.
CCCCNC(=O)N(O)C1N(/N=C/c2cccs2)C(=S)SC1(C)C (stereo unspecified)	-4	-9	-2	1	.	.
COc1cc2c(cc1OC)-c1cc3ccc(OC)c(OC)c3c[n+]1CC2	-12	2	6	4	.	.
Oc1ccc(-c2csc(Nc3ccccn3)n2)cc1O	-12	3	26	-2	.	.
COCCN1C(=O)CSCC1(C)C(=O)NCc1ccccc1 (stereo unspecified)	.	.	1	0	.	.
Cc1ccc(S(=O)(=O)N2[C@@H](c3ccc(C(C)(C)C)cc3)C(C(=O)O)=CC[C@H]2c2cccs2)cc1	-7	5	81*	1	73*	34*	dCAG dye DR=9.5*
Cc1cccc(NS(=O)(=O)c2ccc(C)c(NS(=O)(=O)c3cccs3)c2)c1	-1	-3	36*	2	28	7.9*
CCOc1ccc(/C=C(\C(=O)O)c2ccc(S(=O)(=O)N3CCOCC3)s2)cc1OC	-4	-5	10	4	.	.
CCCCc1cc(=O)oc2c(C)c(OCC(=O)N3CCC(C(=O)O)(c4ccccc4)CC3)ccc12	-1	9	40*	2	52*	13*
CCN1CCN(c2ncc(C(=O)Nc3ccccc3C(=O)OC)c3ccccc23)CC1	-12	-8	-7	1	.	.
O=C1NC(c2ccc(-c3ccccc3[N+](=O)[O-])o2)C(C(=O)c2ccccc2)C(O)(C(F)(F)F)N1 (stereo unspecified)	-7	-5	53*	0	1	0
CCOc1ccc(C(=O)/C=C/Nc2ccc(S(=O)(=O)Nc3onc(C)c3C)cc2)cc1	-14	9	42*	1	64*	25*
COC(=O)c1cc(NS(=O)(=O)c2ccc(N3CCCCCC3)c([N+](=O)[O-])c2)cc(C(=O)OC)c1	-1	-1	39*	2	60*	20*
c1ccc2cc(Cn3ccc4ccc(-c5ccc6cc[nH]c6c5)cc43)ccc2c1	.	.	30	.	.	.
COc1ccc(NC(=O)Cn2c(=O)n(CC3CCCO3)c(=O)c3cc(OC)c(OC)cc32)cc1OC (stereo unspecified)	-8	4	3	2	.	.
Cc1ccc(C(=O)O)cc1NC(=S)NC(=O)C(c1ccccc1)c1ccccc1	-3	0	58*	0	38*	10*
CC(C)(C)NC(=O)C(c1cccc2ccccc12)n1c(=O)c(-c2ccccc2)nc2ccccc21 (stereo unspecified)	.	.	4	-1	.	.
N/C(=N\N=C\c1ccco1)SC1CC(=O)N(c2ccc(C(=O)O)cc2)C1=O (stereo unspecified)	-10	-6	2	4	.	.
CSc1nc2ccc(NC(=O)c3ccc(F)c(F)c3)cc2s1	0	0	9	0	.	.
O=C(/C=C/c1cccc(F)c1)c1ccc(N2CCOCC2)cc1	-4	-10	1	1	.	.
SMILES	MsrA act	NadD inh	rCAG binder	MsrA inhibitor	rCAG bind conf	DNA CAG counter	others
O=C(O)c1cccc(N/N=C/c2cc(Br)cc(Br)c2O)c1	-8	0	95*	2	83*	48*
COc1ccc(N2CCN(C(=O)C3CCN(S(=O)(=O)c4ccc(F)cc4)CC3)CC2)cc1	-7	2	-8	0	.	.
COc1ccc(/C=C(/C#N)C(=O)Nc2cccc(C)c2C)cc1C(=O)O	-4	-3	14	0	.	.
Cc1nn2c([nH]c(=O)c3ccccc32)c1C=O	-4	-3	.	.	.	.
CC(C)(C)c1ccc(CC(=O)N2CCC2(C)C(=O)NS(=O)(=O)c2ccccc2C(F)(F)F)cc1 (stereo unspecified)	4	1	58*	1	45*	13*
CCOC(=O)C1=C(C)N=c2s/c(=C\c3ccc(OCC(=O)O)c(OC)c3)c(=O)n2C1c1ccc(OC)cc1 (stereo unspecified)	-1	6	54*	2	75*	38*
O=C(O)CC(Cc1ccc(Cl)cc1)C(=O)Nc1cc(Cl)ccc1Cl (stereo unspecified)	3	4	40*	2	27	4
Nc1nonc1-n1nnc(C(=O)N/N=C/c2ccco2)c1-c1ccccc1	-9	-3	3	2	.	.
CN(C)S(=O)(=O)c1ccc(C(=O)Nc2cc3c(cc2C(=O)O)OCCCO3)cc1	-7	-12	59*	1	29	5.1*
COc1ccc(/C=N/Nc2snc(SC)c2C#N)cc1OC	-4	-9	50*	3	36*	11*
COc1ccc(CN2C[C@]3(C=C(C)Cn4c(=O)n(-c5ccccc5)c(=O)n43)N=C2NC(=O)c2ccccc2)c(OC)c1	.	.	42*	.	43*	18*
c1ccc2c(c1)CN1C(=N2)COc2ccccc2C1c1nc2ccccc2[nH]1 (stereo unspecified)	-4	-2	10	-1	.	.
O=C(C[n+]1cc(-c2ccccc2)n2c1CCC2)N1c2ccccc2Sc2ccccc21	1	13	9	0	.	.
COc1ccc(/C=C2\SC(=S)N(C(C(=O)O)c3ccccc3)C2=O)c(OC)c1 (stereo unspecified)	-5	6	79*	0	79*	45*
O=C(NCc1ccco1)c1sc(=S)n2c1[nH]c(=O)c1ccccc12	-2	6	62*	1	66*	22*
COc1cc2c(cc1OC)C(c1ccccc1F)NCC2 (stereo unspecified)	-3	-4	-3	2	.	.
COC(=O)c1cnc(NC(=O)C2(C)CCCN(C(C)=O)C2)s1 (stereo unspecified)	2	-1	0	0	.	.
O=C(O)c1cc(NN=C2c3ccccc3-c3ccccc32)ccc1Cl	-1	6	93*	1	81*	50*
O=C1c2ccc3c4c(ccc(c24)C(=O)N1c1ccc2ccccc2c1)CC3	1	17	5	1	.	.
COc1ccc2c(c1)c(=O)oc1cc(OC(C(=O)O)c3ccccc3)ccc12 (stereo unspecified)	-1	-1	52*	2	41*	10*
CSc1ccccc1NC(=O)CN1CCN(Cc2ccccc2)CC1	-3	-7	.	.	.	.
